Consider 14 compounds from the supplement of paper PMC8047044.

Structures are written as SMILES. Where a name gives a salt, the structure may show the parent alone.

In this assay the test system is Neuro-2a. Put plainly: neurite formation score, plate-normalized to DMSO control mean 5.04 (score (0-8 scale)); higher = more or longer neurites. The following applies: 0.1 µM. How it is done: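 Neuro-2a mouse neuroblastoma cells in PLL-coated 96-well plates were pre-treated for 1 h in DMEM(+) with each kinase inhibitor at 0.1 µM, then switched to serum-free DMEM(-) with inhibitor to induce neurite outgrowth and fixed about 2-3 h later. Three blinded observers scored neurite formation from 0 (no neurites) to 8 (long neurites on almost all cells).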
As for `C[C@@H]1COCCN1c1cc(C2(S(C)(=O)=O)CC2)nc(-c2cccc3[nH]ccc23)n1`, the neurite formation score was found to be 4.71.
`CC(=O)Nc1cccc(-n2c(=O)n(C3CC3)c(=O)c3c(Nc4ccc(I)cc4F)n(C)c(=O)c(C)c32)c1` showed a neurite formation score of 4.38.
Turning to `COc1cc2ncnc(Sc3nnc(C)s3)c2cc1OC`, the neurite formation score turned out to be 4.25.
Take `O=C(O)c1ccc(Nc2ncc3c(n2)-c2ccc(Cl)cc2C(c2c(F)cccc2F)=NC3)cc1`: the neurite formation score is 2.76.
`C=CC(=O)Nc1cccc(Oc2nc(Nc3ccc(N4CCN(C)CC4)cc3)ncc2Cl)c1`: the neurite formation score amounted to 4.25.
In turn, `CN(C)C(=O)c1cc2cnc(Nc3ccc(N4CCNCC4)cn3)nc2n1C1CCCC1` came in with a neurite formation score of 4.58.
Turning to `CNC(=O)c1c(F)cccc1Nc1nc(Nc2cc3c(cc2OC)CCN3C(=O)CN(C)C)nc2[nH]ccc12`, the neurite formation score came out at 4.58.
The compound `CNC(=O)c1ccccc1Sc1ccc2c(/C=C/c3ccccn3)n[nH]c2c1` displayed a neurite formation score of 4.54.
`c1cc(-c2cnn3cc(-c4ccc(OCCN5CCCCC5)cc4)cnc23)ccn1` [Dorsomorphin 2HCl] came in with a neurite formation score of 3.92.
`Cc1cc(Nc2cc(N3CCN(C)CC3)nc(Sc3ccc(NC(=O)C4CC4)cc3)n2)n[nH]1` [VX-680 (MK-0457,Tozasertib)] registered a neurite formation score of 3.58.
`COc1cc2ncnc(Nc3cccc(Br)c3)c2cc1OC`: the neurite formation score stood at 5.09.
In the case of `CNC(=O)c1cc(Oc2ccc(NC(=O)c3cccc(C(F)(F)F)c3)cc2)ccn1` it was 5.54; in that of `NC(=O)c1ccc(N(C(N)=O)c2c(F)cccc2F)nc1-c1ccc(F)cc1F`, 4.58.
In turn, `Oc1cccc(-c2nc(N3CCOCC3)c3oc4ncccc4c3n2)c1` [PI-103 Hydrochloride] showed a neurite formation score of 5.25.
